From paper PMC11006913
Changes are numbered by the printed parent chain.

What was measured:
Experiment in all cases: PBM; 200 nM protein, PBS
Settings in all cases: dsDNA, one strand shown
[1] = target: NKX2-5 (Homo sapiens, UniProt P52952 125-210, R139K)
[2] = target: NKX2-5 (Homo sapiens, UniProt P52952 125-210)
[3] = target: HESX1 (Homo sapiens, UniProt Q9UBX0 95-180, R165K)
[4] = target: HOXB4 (Homo sapiens, UniProt P17483 148-234)
[5] = target: SHOX (Homo sapiens, UniProt O15266 103-189)
[6] = target: T1, VENTX (Homo sapiens, UniProt O95231 78-163, R121Q)
T1 sequence: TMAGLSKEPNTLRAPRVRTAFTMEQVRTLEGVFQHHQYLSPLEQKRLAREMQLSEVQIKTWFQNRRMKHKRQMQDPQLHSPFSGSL

[7] = target: HOXB9 (Homo sapiens, UniProt P17482 171-250, T197M)
[8] = target: HOXA4 (Homo sapiens, UniProt Q00056 201-287, W262R)
[9] = target: HOXC9 (Homo sapiens, UniProt P31274 178-260, K195R)
[10] = target: T2, VENTX (Homo sapiens, UniProt O95231 78-163)
T2 sequence: T1 sequence with Q44R

[11] = target: HOXA7 (Homo sapiens, UniProt P31268 116-202)
[12] = target: HOXC10 (Homo sapiens, UniProt Q9NYD6 254-340)
[13] = target: ALX4 (Homo sapiens, UniProt Q9H161 200-286)
[14] = target: T3, PAX4 (Homo sapiens, UniProt O43316 9-242, R200K)
T3 sequence: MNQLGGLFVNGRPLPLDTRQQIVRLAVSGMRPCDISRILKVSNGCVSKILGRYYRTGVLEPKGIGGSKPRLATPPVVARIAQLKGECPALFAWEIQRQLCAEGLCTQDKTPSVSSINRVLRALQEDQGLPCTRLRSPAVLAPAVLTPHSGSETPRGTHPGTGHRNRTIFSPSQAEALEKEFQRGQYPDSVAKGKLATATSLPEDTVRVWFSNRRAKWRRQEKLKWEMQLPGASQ

[15] = target: PRRX1 (Homo sapiens, UniProt P54821 80-166, F113S)
[16] = target: T4, VENTX (Homo sapiens, UniProt O95231 78-163, Y115F)
T4 sequence: T1 sequence with Y38F, Q44R

[17] = target: T5, PAX4 (Homo sapiens, UniProt O43316 9-242)
T5 sequence: T3 sequence with K192R

[18] = target: HOXB6 (Homo sapiens, UniProt P17509 132-218, K202E)
[19] = target: ALX4 (Homo sapiens, UniProt Q9H161 200-286, Q225E)
[20] = target: HESX1 (Homo sapiens, UniProt Q9UBX0 95-180)
[21] = target: HOXA2 (Homo sapiens, UniProt O43364 129-215, R185T)
[22] = target: HOXA4 (Homo sapiens, UniProt Q00056 201-287, R217L)
[23] = target: HOXB9 (Homo sapiens, UniProt P17482 171-250)
[24] = target: HOXB4 (Homo sapiens, UniProt P17483 148-234, V174I)
[25] = target: HOXC9 (Homo sapiens, UniProt P31274 178-260)
[26] = target: MSX2 (Homo sapiens, UniProt P35548 130-214, R199I)
[27] = target: ALX1 (Homo sapiens, UniProt Q15699 118-204, L144V)
[28] = target: ALX3 (Homo sapiens, UniProt O95076 139-225, N203Q)
[29] = target: T6, PAX4 (Homo sapiens, UniProt O43316 9-242, R200Q)
T6 sequence: T3 sequence with K192Q

[30] = target: SHOX (Homo sapiens, UniProt O15266 103-189, R173C)
[31] = target: HOXC9 (Homo sapiens, UniProt P31274 178-260, R193K)
[32] = target: HOXA2 (Homo sapiens, UniProt O43364 129-215, R185K)
[33] = target: ALX1 (Homo sapiens, UniProt Q15699 118-204, L144R)
[34] = target: T7, PAX4 (Homo sapiens, UniProt O43316 9-242, F177V)
T7 sequence: T3 sequence with F169V, K192R

[35] = target: HOXA4 (Homo sapiens, UniProt Q00056 201-287)
[36] = target: HOXC10 (Homo sapiens, UniProt Q9NYD6 254-340, K271E)
[37] = target: MSX2 (Homo sapiens, UniProt P35548 130-214)
[38] = target: ALX3 (Homo sapiens, UniProt O95076 139-225)
[39] = target: T8, PAX4 (Homo sapiens, UniProt O43316 9-242, F177Y)
T8 sequence: T3 sequence with F169Y, K192R

[40] = target: PROP1 (Homo sapiens, UniProt O75360 56-141)
[41] = target: HESX1 (Homo sapiens, UniProt Q9UBX0 95-180, R109Q)
[42] = target: PROP1 (Homo sapiens, UniProt O75360 56-141, R99H)
[43] = target: VAX1 (Homo sapiens, UniProt Q5SQQ9 86-172)
[44] = target: ALX3 (Homo sapiens, UniProt O95076 139-225, L168Q)
[45] = target: HESX1 (Homo sapiens, UniProt Q9UBX0 95-180, P111T)
[46] = target: HOXB9 (Homo sapiens, UniProt P17482 171-250, R186Q)
[47] = target: HOXC9 (Homo sapiens, UniProt P31274 178-260, R222W)
[48] = target: ALX3 (Homo sapiens, UniProt O95076 139-225, L168V)
[49] = target: PROP1 (Homo sapiens, UniProt O75360 56-141, F88S)
[50] = target: MSX2 (Homo sapiens, UniProt P35548 130-214, F161Y)
[51] = target: HESX1 (Homo sapiens, UniProt Q9UBX0 95-180, F115L)
[52] = target: VAX1 (Homo sapiens, UniProt Q5SQQ9 86-172, T142I)
[53] = target: T9, PAX4 (Homo sapiens, UniProt O43316 9-242, R227W)
T9 sequence: T3 sequence with K192R, R219W

[54] = target: HOXA2 (Homo sapiens, UniProt O43364 129-215, Y150S)
[55] = target: HOXA7 (Homo sapiens, UniProt P31268 116-202, W177C)
[56] = target: ALX1 (Homo sapiens, UniProt Q15699 118-204)
[57] = target: HOXA4 (Homo sapiens, UniProt Q00056 201-287, W262F)
[58] = target: ALX3 (Homo sapiens, UniProt O95076 139-225, N203S)
[59] = target: PRRX1 (Homo sapiens, UniProt P54821 80-166)
[60] = target: HOXA2 (Homo sapiens, UniProt O43364 129-215)
[61] = target: VAX1 (Homo sapiens, UniProt Q5SQQ9 86-172, K157R)
[62] = target: HOXB6 (Homo sapiens, UniProt P17509 132-218)
Chain of HOXB6 (Homo sapiens, UniProt P17509 132-218) (P17509 132-218): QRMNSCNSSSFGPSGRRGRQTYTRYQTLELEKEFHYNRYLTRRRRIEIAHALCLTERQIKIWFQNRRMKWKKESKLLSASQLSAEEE

Chain of HOXC9 (Homo sapiens, UniProt P31274 178-260, R222W) (P31274 178-260 R222W): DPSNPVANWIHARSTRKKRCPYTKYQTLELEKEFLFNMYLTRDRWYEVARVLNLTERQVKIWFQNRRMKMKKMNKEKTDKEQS
Chain of ALX3 (Homo sapiens, UniProt O95076 139-225, L168V) (O95076 139-225 L168V): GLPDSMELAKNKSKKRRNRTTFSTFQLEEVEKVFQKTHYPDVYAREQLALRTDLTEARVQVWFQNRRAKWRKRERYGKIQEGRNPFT
Chain of HOXC9 (Homo sapiens, UniProt P31274 178-260, R193K) (P31274 178-260 R193K): as the sequence (P31274 178-260 R222W) above, with R16K, W45R counted along it
Chain of ALX3 (Homo sapiens, UniProt O95076 139-225, N203Q) (O95076 139-225 N203Q): as the sequence (O95076 139-225 L168V) above, with V30L, N65Q counted along it
Chain of HOXA2 (Homo sapiens, UniProt O43364 129-215, R185K) (O43364 129-215 R185K): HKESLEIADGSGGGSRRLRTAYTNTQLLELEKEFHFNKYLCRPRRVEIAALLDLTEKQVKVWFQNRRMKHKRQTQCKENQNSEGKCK
Chain of SHOX (Homo sapiens, UniProt O15266 103-189) (O15266 103-189): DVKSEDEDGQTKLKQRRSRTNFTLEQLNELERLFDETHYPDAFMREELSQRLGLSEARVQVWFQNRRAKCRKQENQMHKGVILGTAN
Chain of HOXA7 (Homo sapiens, UniProt P31268 116-202) (P31268 116-202): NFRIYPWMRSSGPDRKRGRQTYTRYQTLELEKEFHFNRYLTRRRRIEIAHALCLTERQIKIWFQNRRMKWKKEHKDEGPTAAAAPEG
Chain of ALX1 (Homo sapiens, UniProt Q15699 118-204, L144V) (Q15699 118-204 L144V): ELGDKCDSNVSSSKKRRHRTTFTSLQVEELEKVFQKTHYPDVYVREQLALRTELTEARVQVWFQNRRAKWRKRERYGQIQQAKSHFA
Chain of ALX3 (Homo sapiens, UniProt O95076 139-225, L168Q) (O95076 139-225 L168Q): as the sequence (O95076 139-225 L168V) above, with V30Q counted along it
Chain of HOXA2 (Homo sapiens, UniProt O43364 129-215, R185T) (O43364 129-215 R185T): as the sequence (O43364 129-215 R185K) above, with K57T counted along it
Chain of PRRX1 (Homo sapiens, UniProt P54821 80-166, F113S) (P54821 80-166 F113S): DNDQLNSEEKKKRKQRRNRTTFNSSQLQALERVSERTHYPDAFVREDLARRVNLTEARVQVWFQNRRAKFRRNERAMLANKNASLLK
Chain of HOXB4 (Homo sapiens, UniProt P17483 148-234) (P17483 148-234): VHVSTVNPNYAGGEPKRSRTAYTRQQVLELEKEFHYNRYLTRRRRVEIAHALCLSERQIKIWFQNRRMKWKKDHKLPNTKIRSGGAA
Chain of ALX1 (Homo sapiens, UniProt Q15699 118-204) (Q15699 118-204): as the sequence (Q15699 118-204 L144V) above, with V27L counted along it
Chain of HOXC9 (Homo sapiens, UniProt P31274 178-260) (P31274 178-260): as the sequence (P31274 178-260 R222W) above, with W45R counted along it
Chain of NKX2-5 (Homo sapiens, UniProt P52952 125-210, R139K) (P52952 125-210 R139K): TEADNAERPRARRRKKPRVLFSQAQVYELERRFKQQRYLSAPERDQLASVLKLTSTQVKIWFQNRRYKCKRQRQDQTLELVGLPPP
Chain of PROP1 (Homo sapiens, UniProt O75360 56-141) (O75360 56-141): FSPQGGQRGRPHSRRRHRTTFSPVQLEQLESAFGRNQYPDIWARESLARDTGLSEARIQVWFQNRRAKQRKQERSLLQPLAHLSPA
Chain of VAX1 (Homo sapiens, UniProt Q5SQQ9 86-172) (Q5SQQ9 86-172): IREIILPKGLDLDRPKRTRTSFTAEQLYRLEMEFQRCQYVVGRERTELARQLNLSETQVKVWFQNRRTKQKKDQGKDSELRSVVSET
Chain of ALX4 (Homo sapiens, UniProt Q9H161 200-286, Q225E) (Q9H161 200-286 Q225E): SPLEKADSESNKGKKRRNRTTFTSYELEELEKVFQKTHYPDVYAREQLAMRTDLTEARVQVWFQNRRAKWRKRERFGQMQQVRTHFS
Chain of HOXA4 (Homo sapiens, UniProt Q00056 201-287) (Q00056 201-287): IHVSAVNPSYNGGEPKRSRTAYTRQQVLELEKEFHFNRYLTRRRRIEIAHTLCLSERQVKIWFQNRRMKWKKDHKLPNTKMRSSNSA
Chain of HOXB9 (Homo sapiens, UniProt P17482 171-250) (P17482 171-250): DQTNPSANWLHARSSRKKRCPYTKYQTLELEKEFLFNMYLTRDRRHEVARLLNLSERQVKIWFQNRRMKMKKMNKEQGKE
Chain of HOXB4 (Homo sapiens, UniProt P17483 148-234, V174I) (P17483 148-234 V174I): as the sequence (P17483 148-234) above, with V27I counted along it
Chain of PRRX1 (Homo sapiens, UniProt P54821 80-166) (P54821 80-166): as the sequence (P54821 80-166 F113S) above, with S34F counted along it
Chain of HOXA4 (Homo sapiens, UniProt Q00056 201-287, W262R) (Q00056 201-287 W262R): as the sequence (Q00056 201-287) above, with W62R counted along it
Chain of HESX1 (Homo sapiens, UniProt Q9UBX0 95-180, F115L) (Q9UBX0 95-180 F115L): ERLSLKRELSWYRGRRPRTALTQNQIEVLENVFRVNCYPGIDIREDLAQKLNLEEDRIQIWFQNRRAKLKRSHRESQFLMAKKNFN
Chain of HESX1 (Homo sapiens, UniProt Q9UBX0 95-180, R165K) (Q9UBX0 95-180 R165K): as the sequence (Q9UBX0 95-180 F115L) above, with L21F, R71K counted along it
Chain of NKX2-5 (Homo sapiens, UniProt P52952 125-210) (P52952 125-210): as the sequence (P52952 125-210 R139K) above, with K15R counted along it
Chain of MSX2 (Homo sapiens, UniProt P35548 130-214) (P35548 130-214): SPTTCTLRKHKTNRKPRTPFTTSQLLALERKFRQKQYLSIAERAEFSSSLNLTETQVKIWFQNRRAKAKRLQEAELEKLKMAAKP
Chain of VAX1 (Homo sapiens, UniProt Q5SQQ9 86-172, T142I) (Q5SQQ9 86-172 T142I): as the sequence (Q5SQQ9 86-172) above, with T57I counted along it
Chain of PROP1 (Homo sapiens, UniProt O75360 56-141, F88S) (O75360 56-141 F88S): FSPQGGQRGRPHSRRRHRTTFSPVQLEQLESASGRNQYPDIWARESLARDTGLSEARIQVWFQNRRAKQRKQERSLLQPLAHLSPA
Chain of ALX4 (Homo sapiens, UniProt Q9H161 200-286) (Q9H161 200-286): as the sequence (Q9H161 200-286 Q225E) above, with E26Q counted along it
Chain of HESX1 (Homo sapiens, UniProt Q9UBX0 95-180, R109Q) (Q9UBX0 95-180 R109Q): as the sequence (Q9UBX0 95-180 F115L) above, with R15Q, L21F counted along it
Chain of HOXB9 (Homo sapiens, UniProt P17482 171-250, R186Q) (P17482 171-250 R186Q): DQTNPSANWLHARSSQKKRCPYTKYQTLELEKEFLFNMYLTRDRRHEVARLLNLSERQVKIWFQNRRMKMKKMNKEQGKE
Chain of VAX1 (Homo sapiens, UniProt Q5SQQ9 86-172, K157R) (Q5SQQ9 86-172 K157R): as the sequence (Q5SQQ9 86-172) above, with K72R counted along it
Chain of SHOX (Homo sapiens, UniProt O15266 103-189, R173C) (O15266 103-189 R173C): as the sequence (O15266 103-189) above, with R71C counted along it
Chain of ALX1 (Homo sapiens, UniProt Q15699 118-204, L144R) (Q15699 118-204 L144R): as the sequence (Q15699 118-204 L144V) above, with V27R counted along it
Chain of HESX1 (Homo sapiens, UniProt Q9UBX0 95-180) (Q9UBX0 95-180): as the sequence (Q9UBX0 95-180 F115L) above, with L21F counted along it
Chain of PROP1 (Homo sapiens, UniProt O75360 56-141, R99H) (O75360 56-141 R99H): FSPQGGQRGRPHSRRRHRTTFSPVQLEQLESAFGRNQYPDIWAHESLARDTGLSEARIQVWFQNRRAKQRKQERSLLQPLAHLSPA
Chain of HOXC9 (Homo sapiens, UniProt P31274 178-260, K195R) (P31274 178-260 K195R): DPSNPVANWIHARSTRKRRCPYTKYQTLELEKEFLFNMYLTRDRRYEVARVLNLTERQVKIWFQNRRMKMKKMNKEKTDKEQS
Chain of HOXB6 (Homo sapiens, UniProt P17509 132-218, K202E) (P17509 132-218 K202E): as the sequence (P17509 132-218) above, with K71E counted along it
Chain of HESX1 (Homo sapiens, UniProt Q9UBX0 95-180, P111T) (Q9UBX0 95-180 P111T): as the sequence (Q9UBX0 95-180 F115L) above, with P17T, L21F counted along it
Chain of HOXA2 (Homo sapiens, UniProt O43364 129-215) (O43364 129-215): as the sequence (O43364 129-215 R185K) above, with K57R counted along it
Chain of MSX2 (Homo sapiens, UniProt P35548 130-214, R199I) (P35548 130-214 R199I): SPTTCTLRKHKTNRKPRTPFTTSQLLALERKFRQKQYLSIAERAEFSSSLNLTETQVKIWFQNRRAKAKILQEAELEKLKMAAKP
Chain of ALX3 (Homo sapiens, UniProt O95076 139-225, N203S) (O95076 139-225 N203S): as the sequence (O95076 139-225 L168V) above, with V30L, N65S counted along it
Chain of HOXA7 (Homo sapiens, UniProt P31268 116-202, W177C) (P31268 116-202 W177C): as the sequence (P31268 116-202) above, with W62C counted along it
Chain of HOXA4 (Homo sapiens, UniProt Q00056 201-287, W262F) (Q00056 201-287 W262F): as the sequence (Q00056 201-287) above, with W62F counted along it

CCAACGCA
binding signal [1]: 8.88 upbm affinity estimate (log intensity, higher = more binding, comparable within an allelic series) | binding signal [2]: 8.96 upbm affinity estimate (log intensity, higher = more binding, comparable within an allelic series)

CGTAATTA
binding signal [3]: 12.6 upbm affinity estimate (log intensity, higher = more binding, comparable within an allelic series) | binding signal [4]: 13.5 upbm affinity estimate (log intensity, higher = more binding, comparable within an allelic series) | binding signal [5]: 12.4 upbm affinity estimate (log intensity, higher = more binding, comparable within an allelic series) | binding signal [6]: 12.2 upbm affinity estimate (log intensity, higher = more binding, comparable within an allelic series) | binding signal [7]: 10.2 upbm affinity estimate (log intensity, higher = more binding, comparable within an allelic series) | binding signal [8]: 10.7 upbm affinity estimate (log intensity, higher = more binding, comparable within an allelic series) | binding signal [9]: 12.7 upbm affinity estimate (log intensity, higher = more binding, comparable within an allelic series) | binding signal [10]: 12.7 upbm affinity estimate (log intensity, higher = more binding, comparable within an allelic series) | binding signal [11]: 12 upbm affinity estimate (log intensity, higher = more binding, comparable within an allelic series) | binding signal [12]: 12.3 upbm affinity estimate (log intensity, higher = more binding, comparable within an allelic series) | binding signal [13]: 14.2 upbm affinity estimate (log intensity, higher = more binding, comparable within an allelic series) | binding signal [14]: 11.9 upbm affinity estimate (log intensity, higher = more binding, comparable within an allelic series) | binding signal [15]: 11.5 upbm affinity estimate (log intensity, higher = more binding, comparable within an allelic series) | binding signal [16]: 12.3 upbm affinity estimate (log intensity, higher = more binding, comparable within an allelic series) | binding signal [17]: 12.4 upbm affinity estimate (log intensity, higher = more binding, comparable within an allelic series) | binding signal [18]: 10.2 upbm affinity estimate (log intensity, higher = more binding, comparable within an allelic series) | binding signal [19]: 13.5 upbm affinity estimate (log intensity, higher = more binding, comparable within an allelic series) | binding signal [20]: 12.6 upbm affinity estimate (log intensity, higher = more binding, comparable within an allelic series) | binding signal [21]: 13.9 upbm affinity estimate (log intensity, higher = more binding, comparable within an allelic series) | binding signal [22]: 12.7 upbm affinity estimate (log intensity, higher = more binding, comparable within an allelic series) | binding signal [23]: 11.9 upbm affinity estimate (log intensity, higher = more binding, comparable within an allelic series) | binding signal [24]: 14.3 upbm affinity estimate (log intensity, higher = more binding, comparable within an allelic series) | binding signal [25]: 12.8 upbm affinity estimate (log intensity, higher = more binding, comparable within an allelic series) | binding signal [26]: 12.9 upbm affinity estimate (log intensity, higher = more binding, comparable within an allelic series) | binding signal [27]: 12 upbm affinity estimate (log intensity, higher = more binding, comparable within an allelic series) | binding signal [28]: 8.47 upbm affinity estimate (log intensity, higher = more binding, comparable within an allelic series) | binding signal [29]: 12.3 upbm affinity estimate (log intensity, higher = more binding, comparable within an allelic series) | binding signal [30]: 9.89 upbm affinity estimate (log intensity, higher = more binding, comparable within an allelic series) | binding signal [31]: 12.7 upbm affinity estimate (log intensity, higher = more binding, comparable within an allelic series) | binding signal [32]: 14 upbm affinity estimate (log intensity, higher = more binding, comparable within an allelic series) | binding signal [33]: 11.7 upbm affinity estimate (log intensity, higher = more binding, comparable within an allelic series) | binding signal [34]: 10.7 upbm affinity estimate (log intensity, higher = more binding, comparable within an allelic series) | binding signal [35]: 14.2 upbm affinity estimate (log intensity, higher = more binding, comparable within an allelic series) | binding signal [36]: 12.3 upbm affinity estimate (log intensity, higher = more binding, comparable within an allelic series) | binding signal [37]: 14 upbm affinity estimate (log intensity, higher = more binding, comparable within an allelic series) | binding signal [38]: 12.7 upbm affinity estimate (log intensity, higher = more binding, comparable within an allelic series) | binding signal [39]: 11.1 upbm affinity estimate (log intensity, higher = more binding, comparable within an allelic series) | binding signal [40]: 11.6 upbm affinity estimate (log intensity, higher = more binding, comparable within an allelic series) | binding signal [41]: 9.06 upbm affinity estimate (log intensity, higher = more binding, comparable within an allelic series) | binding signal [42]: 11.5 upbm affinity estimate (log intensity, higher = more binding, comparable within an allelic series) | binding signal [43]: 13.6 upbm affinity estimate (log intensity, higher = more binding, comparable within an allelic series) | binding signal [44]: 10.7 upbm affinity estimate (log intensity, higher = more binding, comparable within an allelic series) | binding signal [45]: 11.1 upbm affinity estimate (log intensity, higher = more binding, comparable within an allelic series) | binding signal [46]: 11.7 upbm affinity estimate (log intensity, higher = more binding, comparable within an allelic series) | binding signal [47]: 10.9 upbm affinity estimate (log intensity, higher = more binding, comparable within an allelic series) | binding signal [48]: 10.2 upbm affinity estimate (log intensity, higher = more binding, comparable within an allelic series) | binding signal [49]: 7.88 upbm affinity estimate (log intensity, higher = more binding, comparable within an allelic series) | binding signal [50]: 13.6 upbm affinity estimate (log intensity, higher = more binding, comparable within an allelic series) | binding signal [51]: 7.77 upbm affinity estimate (log intensity, higher = more binding, comparable within an allelic series) | binding signal [52]: 13.6 upbm affinity estimate (log intensity, higher = more binding, comparable within an allelic series) | binding signal [53]: 11.1 upbm affinity estimate (log intensity, higher = more binding, comparable within an allelic series) | binding signal [54]: 11 upbm affinity estimate (log intensity, higher = more binding, comparable within an allelic series) | binding signal [55]: 8.91 upbm affinity estimate (log intensity, higher = more binding, comparable within an allelic series) | binding signal [56]: 12.7 upbm affinity estimate (log intensity, higher = more binding, comparable within an allelic series) | binding signal [57]: 12.3 upbm affinity estimate (log intensity, higher = more binding, comparable within an allelic series) | binding signal [58]: 8.56 upbm affinity estimate (log intensity, higher = more binding, comparable within an allelic series) | binding signal [59]: 13.5 upbm affinity estimate (log intensity, higher = more binding, comparable within an allelic series) | binding signal [60]: 13.2 upbm affinity estimate (log intensity, higher = more binding, comparable within an allelic series) | binding signal [61]: 13.7 upbm affinity estimate (log intensity, higher = more binding, comparable within an allelic series) | binding signal [62]: 12.4 upbm affinity estimate (log intensity, higher = more binding, comparable within an allelic series)
